# Experimental data as given in PubChem BioAssay AID1159580 (chemical genetic matrix, 2015).
# Where “and” joins values, the source holds several entries; their conditions need not be identical. Equal entries are not always repeated. Hit rate of the full screen: of about 5,500 compounds, about 2,000 (36%) were called active. Inconclusive results (about 18%) are left out. No stated cut-off is given here; in the data, active means normalized growth mostly below about 0.91 (no sharp cut-off); inconclusive means no clear call, values can overlap the other calls; inactive means mostly above about 0.92. The list shows a part of the results.
# Assay: chemical genetic growth profiling, strain panel (AID 1159580);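 further: tested at 20 µM; growth read once vehicle control cultures reached saturation at 30 °C; 1 = growth at the plate median or of vehicle wells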
# Conditions: S. cerevisiae deletion strains, growth OD
smiles,measurement,setting,value
O=C(OCc1ccccc1)c1ccccc1,normalized growth,"locus YAL021C, strain ccr4, stronger effect = lower value",1.02 (inactive)
same,normalized growth,"locus YAL026C, strain drs2, stronger effect = lower value",0.93 (inactive)
same,normalized growth,"locus YAL030W, strain snc1, stronger effect = lower value",0.967 (inactive)
same,normalized growth,"locus YBL061C, strain skt5, stronger effect = lower value",0.966 (inactive)
same,normalized growth,"locus YBR009C, strain hhf1, stronger effect = lower value",0.954 (inactive)
same,normalized growth,"locus YBR021W, strain FUR4, stronger effect = lower value",1 (inactive)
same,normalized growth,"locus YBR023C, strain chs3, stronger effect = lower value",0.942 (inactive)
same,normalized growth,"locus YBR171W, strain sec66, stronger effect = lower value",0.927 (inactive)
same,normalized growth,"locus YBR229C, strain ROT2, stronger effect = lower value",0.994 (inactive)
same,normalized growth,"locus YBR231C, strain swc5, stronger effect = lower value",0.995 (inactive)
same,normalized growth,"locus YBR279W, strain paf1, stronger effect = lower value",0.979 (inactive)
same,normalized growth,"locus YCL011C, strain gbp2, stronger effect = lower value",0.978 (inactive)
same,normalized growth,"locus YCL016C, strain dcc1, stronger effect = lower value",0.947 (inactive)
same,normalized growth,"locus YCL029C, strain bik1, stronger effect = lower value",0.969 (inactive)
same,normalized growth,"locus YCL061C, strain MRC1, stronger effect = lower value",0.958 (inactive)
same,normalized growth,"locus YCL069W, strain vba3, stronger effect = lower value",0.966 (inactive)
same,normalized growth,"locus YCR088W, strain abp1, stronger effect = lower value",0.946 (inactive)
same,normalized growth,"locus YDL005C, strain med2, stronger effect = lower value",0.981 (inactive)
same,normalized growth,"locus YDL035C, strain GPR1, stronger effect = lower value",0.961 (inactive)
same,normalized growth,"locus YDL040C, strain nat1, stronger effect = lower value",0.978 (inactive)
same,normalized growth,"locus YDL074C, strain BRE1, stronger effect = lower value",0.95 (inactive)
same,normalized growth,"locus YDL101C, strain DUN1, stronger effect = lower value",0.939 (inactive)
same,normalized growth,"locus YDL134C, strain PPH21, stronger effect = lower value",0.926 (inactive)
same,normalized growth,"locus YDL185W, strain tfp1, stronger effect = lower value",0.986 (inactive)
same,normalized growth,"locus YDL192W, strain arf1, stronger effect = lower value",0.973 (inactive)
same,normalized growth,"locus YDR001C, strain nth1, stronger effect = lower value",0.943 (inactive)
same,normalized growth,"locus YDR069C, strain doa4, stronger effect = lower value",1.01 (inactive)
same,normalized growth,"locus YDR101C, strain arx1, stronger effect = lower value",0.96 (inactive)
same,normalized growth,"locus YDR137W, strain rgp1, stronger effect = lower value",0.714 (active)
same,normalized growth,"locus YDR159W, strain sac3, stronger effect = lower value",0.951 (inactive)
same,normalized growth,"locus YDR162C, strain NBP2, stronger effect = lower value",0.941 (inactive)
same,normalized growth,"locus YDR195W, strain ref2",1.02 (inactive)
same,normalized growth,"locus YDR297W, strain sur2, stronger effect = lower value",0.961 (inactive)
same,normalized growth,"locus YDR318W, strain mcm21, stronger effect = lower value",0.948 (inactive)
same,normalized growth,"locus YDR334W, strain swr1, stronger effect = lower value",0.977 (inactive)
same,normalized growth,"locus YDR335W, strain msn5, stronger effect = lower value",0.95 (inactive)
same,normalized growth,"locus YDR388W, stronger effect = lower value",0.97 (inactive)
same,normalized growth,"locus YDR392W, strain spt3, stronger effect = lower value",0.764 (inactive)
same,normalized growth,"locus YDR502C, strain sam2, stronger effect = lower value",0.918 (active)
same,normalized growth,"locus YEL003W, strain gim4, stronger effect = lower value",0.959 (inactive)
same,normalized growth,"locus YEL037C, strain rad23, stronger effect = lower value",0.97 (inactive)
same,normalized growth,"locus YEL061C, strain CIN8 (second series), stronger effect = lower value",0.925 (inactive)
same,normalized growth,"locus YEL061C, strain CIN8, stronger effect = lower value",0.988 (inactive)
same,normalized growth,"locus YER015W, strain faa2, stronger effect = lower value",0.966 (inactive)
same,normalized growth,"locus YER016W, strain bim1, stronger effect = lower value",0.973 (inactive)
same,normalized growth,"locus YER110C, stronger effect = lower value",0.975 (inactive)
same,normalized growth,"locus YER111C, strain swi4, stronger effect = lower value",0.957 (inactive)
same,normalized growth,"locus YER155C, strain BEM2 (second series), stronger effect = lower value",0.716 (active)
same,normalized growth,"locus YER155C, strain BEM2, stronger effect = lower value",0.98 (inactive)
same,normalized growth,"locus YER167W, strain BCK2, stronger effect = lower value",0.942 (inactive)
same,normalized growth,"locus YFR010W, strain ubp6, stronger effect = lower value",1.01 (inactive)
same,normalized growth,"locus YGL078C, strain dbp3, stronger effect = lower value",0.943 (inactive)
same,normalized growth,"locus YGL086W, strain mad1, stronger effect = lower value",0.959 (inactive)
same,normalized growth,"locus YGL167C, strain pmr1, stronger effect = lower value",0.965 (inactive)
same,normalized growth,"locus YGL173C, strain kem1, stronger effect = lower value",0.927 (inactive)
same,normalized growth,"locus YGL227W, strain vid30, stronger effect = lower value",0.96 (inactive)
same,normalized growth,"locus YGL240W, strain doc1, stronger effect = lower value",0.968 (inactive)
same,normalized growth,"locus YGL248W, strain PDE1, stronger effect = lower value",0.944 (inactive)
same,normalized growth,"locus YGL253W, strain hxk2, stronger effect = lower value",0.972 (inactive)
same,normalized growth,"locus YGR135W, strain pre9, stronger effect = lower value",0.949 (inactive)
same,normalized growth,"locus YGR229C, strain SMI1, stronger effect = lower value",0.852 (inactive)
same,normalized growth,"locus YGR252W, strain gcn5, stronger effect = lower value",0.923 (inactive)
same,normalized growth,"locus YHR013C, strain ard1, stronger effect = lower value",1.31 [resistant] (active)
same,normalized growth,"locus YHR027C, strain rpn1, stronger effect = lower value",0.979 (inactive)
same,normalized growth,"locus YHR030C, strain SLT2, stronger effect = lower value",0.953 (inactive) and 0.899 (inactive)
same,normalized growth,"locus YHR079C, strain IRE1 (second series), stronger effect = lower value",0.969 (inactive)
same,normalized growth,"locus YHR079C, strain IRE1, stronger effect = lower value",0.902 (inactive)
same,normalized growth,"locus YHR094C, strain hxt1, stronger effect = lower value",0.967 (inactive)
same,normalized growth,"locus YHR129C, strain ARP1, stronger effect = lower value",0.976 (inactive)
same,normalized growth,"locus YHR142W, strain chs7, stronger effect = lower value",0.828 (active)
same,normalized growth,"locus YHR200W, strain rpn10, stronger effect = lower value",0.979 (inactive)
same,normalized growth,"locus YIL066C, strain RNR3, stronger effect = lower value",0.942 (inactive)
same,normalized growth,"locus YIL073C, strain SPO22, stronger effect = lower value",0.924 (inactive)
same,normalized growth,"locus YIL125W, strain kgd1, stronger effect = lower value",0.95 (inactive)
same,normalized growth,"locus YIR030C, strain dcg1, stronger effect = lower value",0.972 (inactive)
same,normalized growth,"locus YJL092W, strain hpr5, stronger effect = lower value",0.936 (inactive)
same,normalized growth,"locus YJL095W, strain BCK1 (second series), stronger effect = lower value",0.959 (inactive)
same,normalized growth,"locus YJL095W, strain BCK1, stronger effect = lower value",0.789 (active) and 0.886 (inactive)
same,normalized growth,"locus YJL115W, strain asf1, stronger effect = lower value",0.959 (inactive)
same,normalized growth,"locus YJL129C, strain trk1, stronger effect = lower value",0.933 (inactive)
same,normalized growth,"locus YJL134W, strain LCB3, stronger effect = lower value",0.988 (inactive)
same,normalized growth,"locus YJL154C, strain vps35, stronger effect = lower value",0.96 (inactive)
same,normalized growth,"locus YJL164C, strain tpk1, stronger effect = lower value",0.922 (inactive)
same,normalized growth,"locus YJL166W, strain qcr8, stronger effect = lower value",0.941 (inactive)
same,normalized growth,"locus YJL168C, strain set2, stronger effect = lower value",0.979 (inactive)
same,normalized growth,"locus YJL187C, strain SWE1 (second series), stronger effect = lower value",0.973 (inactive)
same,normalized growth,"locus YJL187C, strain SWE1, stronger effect = lower value",0.966 (inactive)
same,normalized growth,"locus YJR043C, strain POL32, stronger effect = lower value",0.955 (inactive)
same,normalized growth,"locus YJR066W, strain TOR1, stronger effect = lower value",0.906 (inactive)
